PubChem BioAssay (NCI)
The panel holds about 83,000 compounds, 20% with a hit somewhere; the sample as a whole holds those more often.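 Each cell line was grown in a 96-well plate and treated with one concentration of compound for 48 hours. Values below 10 were considered active.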 The source made the active and inactive calls.

system: HL-60(TB) leukemia; assay: NCI-60 one-dose screen, 48 h (100 = growth as untreated, 0 = no growth, -100 = all killed); conditions: 10 µM unless noted

Structure (SMILES) | growth
CCOC(=O)C1=NN(c2ccc(Cl)cc2)C2C3N(c4ccc(Cl)cc4)N=C(C(=O)OCC)N3c3ccccc3N12 (stereo not given) | -67.8% (active)
Nc1nc(=S)ss1 | 87.8% (inactive)
COc1ccc(C(C(=O)O)c2ccc(OC)cc2)cc1 | 97.9% (inactive)
CCN(CC)CCCNc1cc(OC)c(OC)c2cccnc12 | 29.2% (inactive)
O/N=C/c1cccs1 | 95.3% (inactive)
Cc1ccc(OCCn2ccc(=O)n(CCOc3ccc(Cl)cc3C(=O)c3cc(C)cc(C)c3)c2=O)cc1 | 33.4% (inactive)
O=C(Oc1ccccc1)c1ccccc1Cl | 76.4% (inactive)
Clc1ccc2nc(CI)c(CI)nc2c1 | 2.82% (active)
CSc1nc(S(C)(=O)=O)nc2[nH]c(=O)[nH]c12 | 108% (inactive)
Clc1nc2ccccc2nc1CI | 93.8% (inactive)
COc1ccc(CNCCN2C(=O)c3ccc4c5c(ccc(c35)C2=O)C(=O)N(CCNCc2ccc(OC)cc2)C4=O)cc1 | -63.4% (active)
O=C1/C(=C\c2cccc(OCCCCCOc3ccc(Cl)cc3)c2)N=C2SCCCN12 | 36% (inactive)
CC1(C)CC(=O)C=C(N)C1 | 71.8% (inactive)
O=C(NNC(=O)c1cccc(Cl)c1)c1ccccc1 | 94.3% (inactive)
C/C=C(\C)C(=O)N[C@H]1C(O)C[C@]2(C)C3CC[C@@]4(C)C(CC[C@@H]4C(C)N(C)C)C3CCC2C1O (stereo not given in full) | 5.7% (active)
COc1ccc(/C=N/NC(N)=S)c(OC)n1 | 93.4% (inactive)
COc1ccc(/C=C2\COc3ccc(-c4ccccc4)cc3C2=O)cc1O | -34% (active)
COc1ccc(NC(=O)CSc2nnc(-c3cc(-c4ccccc4)nc4ccccc34)n2-c2ccccc2)cc1 | 105% (inactive)
COc1cc(NCc2ccc3nc(N)nc(N)c3c2C)cc(OC)c1OC (tested in a mixture with another compound) | 25.7% (inactive)
O=C1CSc2ccccc2N1 | 121% (inactive)

Structure (SMILES) | growth
COc1ccc(C(=O)c2nccc3cc(OC)c(OC)cc23)cc1OC | 102% (inactive)
O=C(Nc1ccc(F)cc1)c1cc([N+](=O)[O-])ccc1O | 59.6% (inactive)
COc1cc(-c2nn(-c3ccc(NC(=O)NCCNS(=O)(=O)c4ccc(F)cc4)cc3)cc2-c2ccncc2)ccc1Cl | -9.47% (active)
N=C(N)c1ccc(-c2ccc(-c3ccc(Cl)cc3)o2)nc1 | 110% (inactive)
c1cc(NCCc2ccncc2)nc(-n2cnc3ccccc32)c1 | 67.7% (inactive)
CCCCCCCCCCNC(=O)CI | 19.3% (inactive)
COc1cc(/C=C/C(=O)c2c(C)oc3nc[nH]c(=O)c23)ccc1O | 117% (inactive)
CC(=O)Nc1nc(C)c(C(=O)N/N=C/c2cccn2C)s1 | 112% (inactive)
Cc1ccc2c(c1)C(=O)/C(=C/c1ccc(OCC(=O)c3ccccc3)cc1)O2 | 69.9% (inactive)
COc1ccc(C2=Nc3c/c(=C\c4c(O)[nH]c5cc(Cl)ccc45)ccc3=N2)cc1 | 12.4% (inactive)
O=C(Nc1cccc(-n2ccc3c(NC(=O)c4ccccc4)nccc32)c1)c1cc(N2CCOCC2)cc(C(F)(F)F)c1 | -13.1% (active)
COc1cc(-c2nc(SCCC(C)C)nc(Nc3ccc(F)cc3)c2C#N)cc(OC)c1OC | 84.9% (inactive)
CCCCc1nc(Cl)c(C2CC(c3ccc(S(N)(=O)=O)cc3)=NN2c2ccc(C#N)cc2)[nH]1 (stereo not given) | 92.7% (inactive)
C=C(CNCCO)[C@@H]1CC[C@]2(CO)CC[C@]3(C)[C@H](CC[C@@H]4[C@@]5(C)CCC(NCCc6ccc(O)cc6)C(C)(C)[C@@H]5CC[C@]43C)[C@@H]12 (stereo not given in full) | -52.2% (active)
Oc1ccc(Nc2ccccc2)cc1 | 66.5% (inactive)
O=C(O)c1nn(-c2ccc(Cl)cc2)nc1N1CCCC1 | 97% (inactive)
COc1cccc(-c2nnc(COc3ccc(-c4nc5ccccc5[nH]4)cc3OC)o2)c1 | 103% (inactive)
CC(C)(C)CC(C)(C)c1ccc(OCCSC(=N)N)cc1 | 22.2% (inactive)
CCN(CCN(C)C)C(=O)CNCc1cc(C(N)=O)ccn1 | 88.7% (inactive)
O=S(=O)(c1ccc(OCCO)cc1)c1ccc(OCCO)cc1 | -0.844% (active)
